Assay results from PubChem BioAssay (NCATS).
Inconclusive results are not listed. A number with no mark means an inactive call. Activity calls are given as the source filed them. Calls follow the shape of the dose curve; as a rule, active = well fitted curve in the direction sought with a large enough effect; inconclusive = small, poorly fitted or top-dose-only effect, or another doubt; inactive = no such curve, though single readings can be large or run the other way.

target: Calcium and integrin-binding protein 1 (Homo sapiens) (UniProt Q99828); experiment: Validation qHTS for Identification of Calcium Integrin Binding protein 1 (CIB1) Competitor (AID 1508618); conditions: CIB1-GST / FITC-alphaIIb peptide fluorescence polarization; series mostly up to 114 µM; activity change, negative = inhibition: at the top concentration
Sequence (Q99828 whole entry, looked up): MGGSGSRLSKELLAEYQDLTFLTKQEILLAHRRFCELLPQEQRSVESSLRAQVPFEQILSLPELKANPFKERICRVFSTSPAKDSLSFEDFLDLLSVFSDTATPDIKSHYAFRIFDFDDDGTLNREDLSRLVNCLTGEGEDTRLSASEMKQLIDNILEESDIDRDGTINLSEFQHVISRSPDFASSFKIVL
Description: Assay Provider: Ulhas P. Naik, PhD
Sidney Kimmel Medical College
Thomas Jefferson University, Philadelphia, PA
Primary function of platelets is to maintain hemostasis. At the site of vascular injury, platelets adhere to adhesive proteins such as collagen and von Willebrand factor. Adherent platelets are activated and generate soluble platelet agonists such as thrombin, ADP and thromboxane A2. Following exposure of circulating platelets to these agonists, results in platelet shape change, granule secretion and activation of platelet integrin alphaIIb-beta3. Ligand binding to activated integrin alphaIIb-beta3 triggers outside-in signaling, leading to platelet aggregation, stabilization of platelet plug, and clot retraction. Upon atherosclerotic plaque rupture also causes platelet plug formation, which underlies a number of cardiovascular diseases such as myocardial infraction and stroke. A number of anti-platelet drugs such as aspirin, clopidogrel, prasugrel, vorapaxar, and eptifibatide are currently available to prevent the thrombotic complications. However, these anti-platelet agents have several limitations including inherent variability in individual responses, developing resistance, and serious bleeding side effects. For these reasons they are not suitable for long-term protection. Based on the experiences with current anti-platelet drugs, it appears that the most useful therapeutic approach is to intersect the secondary responses such as integrin outside-in signaling or recruitment of platelets by TxA2 and secreted ADP. Compounds, which can largely preserve the primary hemostatic function of platelets but inhibit secondary response will be most desired therapeutic agents for treatment of cardiovascular disease.
CIB1 is a calcium integrin binding protein, which specifically interact with the alphaIIb subunit of integrin alphaIIb-beta3. Binding of CIB1 to alphaIIb regulates the outside-in signaling in platelets, which is needed for thrombus stabilization and thrombus growth. […] Therefore, we propose that discovery of a small molecule that can prevent the association of CIB1 and alphaIIb-beta3 will be a potential anti-platelet agent that can block the thrombus formation without undue effect on hemostasis.
To develop fluorescence polarization (FP) assay using fluorescently labeled alphaIIb peptide and CIB1 protein. Using FP assay characterize the binding affinity, competitive inhibition, and acceptable Z factor (0.5 to1) in order to perform the HTS to identify small molecule compound that can prevent CIB1 binding to platelet integrin alphaIIbbeta3. This assay is screened against the NCATS LOPAC library to validate the amenability of the assay to qHTS.
[1] Naik MU, Nigam A, Manrai P, et al. CIB1 deficiency results in impaired thrombosis: the potential role of CIB1 in outside-in signaling through integrin alpha IIb beta 3. J Thromb Haemost. 2009;7(11):1906-1914. doi:10.1111/j.1538-7836.2009.03581.
SEQUENCE No. (1, 2, 3, etc.); […] (e.g., Cells, Incubation, Reagent, etc.); VALUE and DESCRIPTION.
1; Reagent; 3 uL; Protein or buffer (4/3x)
2; Compound; 46 nL; Control inhibitor / compound library
3; Time; 15 min; Room temperature incubation
4; Reagent; 1 uL; Fluorescent labeled peptide (4x)
5; Time; 1000 rpm; Centrifuge
6; Time; 15 min; Room temperature incubation
7; Detection; Ex 480/ Em 540; ViewLux Fluorescence Read
NOTES (numbers refer to sequence above)
1; Protein Mixture: C1B1-GST (final concentrations of 1 uM). Buffer composition: 5 mM HEPES pH 7.4, 125 mM NaCl, 5 mM CaCl2, 0.01% Tween20.
2; Control Inhibitor: unlabeled peptide (final concentration range 17.4 nM to 572 uM). Compound Library final concentration range 18.3 nM to 114 uM.
3; Room temperature incubation.
4; Fluorescent Labeled Peptide: FITC-aIIb (final concentration of 100 nM). Sequence of alphaIIb peptide: Acetyl-[…]-FITC (purity is 95.83%).
6; Room temperature incubation.
[…]
% is scaled to controls: 0 for no effect and ±100 for the full control effect.

| SMILES | activity change, negative = inhibition [%] | outcome |
| --- | --- | --- |
| CSc1ccc2c(c1)N(CCC1CCCCN1C)c1ccccc1S2 (stereo not given) | -2.34 |  |
| C[C@]12C[C@H](O)[C@H]3[C@@H](CCC4=CC(=O)CC[C@@]43C)[C@@H]1CC[C@@H]2C(=O)CO | 8.63 |  |
| COCCOC(=O)C1=C(C)NC(C)=C(C(=O)OC/C=C/c2ccccc2)C1c1cccc([N+](=O)[O-])c1 (stereo not given) | -1.44 |  |
| C[C@H]1O[C@@H](n2cc(F)c(=O)[nH]c2=O)[C@H](O)[C@@H]1O | 5.95 |  |
| CN1CCN(C2Cc3ccccc3Sc3ccc(Cl)cc32)CC1 (stereo not given) | -9.16 |  |
| CC(C)(C)c1onc(OCP(=O)(O)O)c1CC(N)C(=O)O (stereo not given) | 13.1 |  |
| CCCn1cnc2c1c(=O)n(CCCCC(C)=O)c(=O)n2C | 7.25 |  |
| CNC(=O)Oc1ccc2c(c1)[C@]1(C)CCN(C)[C@@H]1N2C | -4.43 |  |
| O=C1NC(=O)[C@@]2(CCOc3ccc(F)cc32)N1 | 6.63 |  |
| NC(=O)c1ncn([C@@H]2O[C@H](CO)[C@@H](O)[C@H]2O)n1 | 4.41 |  |
| Nc1ncnc2c1ncn2[C@@H]1O[C@H](CO)[C@@H](O)[C@H]1O | 8.6 |  |
| CNCC(O)c1ccc(O)c(O)c1 (stereo not given) | 10.8 |  |
| CC(C(O)c1ccc(O)cc1)N1CCC(Cc2ccccc2)CC1 (stereo not given) | -1.01 |  |
| CC(C)c1c(C(=O)Nc2ccccc2)c(-c2ccccc2)c(-c2ccc(F)cc2)n1CC[C@@H](O)C[C@@H](O)CC(=O)O | 4.02 |  |
| C[C@]12CC[C@@H]3c4ccc(O)cc4CC[C@H]3[C@@H]1CCC2=O | 4.66 |  |
| CC(C)(C)[C@]1(O)CCN2C[C@H]3c4ccccc4CCc4cccc(c43)[C@@H]2C1 |  | inactive |
| CC(=O)c1ccc2c(c1)N(CCCN(C)C)c1ccccc1S2 | -2.88 |  |
| O=C1N=C(O)CN1/N=C/c1ccc(-c2ccc([N+](=O)[O-])cc2)o1 | -8.58 |  |
| CC(CN(C)C)CN1c2ccccc2CCc2ccccc21 (stereo not given) | 6.37 |  |
| CC1=C(CC(=O)O)c2cc(F)ccc2/C1=C\c1ccc(S(C)(=O)=O)cc1 | 9.22 |  |

| SMILES | activity change, negative = inhibition [%] | outcome |
| --- | --- | --- |
| CN(C)CCC=C1c2ccccc2CCc2ccccc21 | -0.449 |  |
| CC1=C(/C=C/C(C)=C/C=C/C(C)=C/C(=O)O)C(C)(C)CCC1 | -1.92 |  |
| CCN(CC)CCNC(=O)c1c(C)[nH]c(/C=C2\C(=O)Nc3ccc(F)cc32)c1C | 66.9 |  |
| N=c1c[n+](N2CCOCC2)[n-]o1 | 5.6 |  |
| CC(CN1c2ccccc2Sc2ccccc21)N(C)C (stereo not given) | 9.37 |  |
| CC(C)NC[C@H](O)c1ccc(O)c(O)c1 |  | inactive |
| CCN(CC)CCOC(=O)C1(C2CCCCC2)CCCCC1 | -4.25 |  |
| CNCCCC1c2ccccc2C=Cc2ccccc21 | -0.112 |  |
| CN1CCC[C@@H]1Cc1c[nH]c2ccc(CCS(=O)(=O)c3ccccc3)cc12 | -0.175 |  |
| CCN(CC)C(C)CN1c2ccccc2Sc2ccccc21 (stereo not given) | 0.709 |  |
| Nc1cc(=O)[nH]c(N)n1 | 10.3 |  |
| NC1[C@H]2CN(c3nc4c(cc3F)c(=O)c(C(=O)O)cn4-c3ccc(F)cc3F)C[C@@H]12 (stereo not given in full) | 12.1 |  |
| CCCCN(CCCC)CC(O)c1cc(Cl)cc2c1-c1ccc(Cl)cc1/C2=C/c1ccc(Cl)cc1 (stereo not given) | 16 |  |
| CC[C@H]1CN2CCc3cc(OC)c(OC)cc3[C@@H]2C[C@@H]1C[C@H]1NCCc2cc(OC)c(OC)cc21 | 15.5 |  |
| CN(C)CCCN1c2ccccc2Sc2ccc(Cl)cc21 | -9.09 |  |
| CCN(CC)CCNC(=O)c1cc(Cl)c(N)cc1OC | 6.87 |  |
| Cc1c(O)cccc1C(=O)N[C@@H](CSc1ccccc1)[C@H](O)CN1C[C@H]2CCCC[C@H]2C[C@H]1C(=O)NC(C)(C)C | 9.74 |  |
| C[C@](N)(Cc1ccc(O)cc1)C(=O)O | -1.97 |  |
| OCc1cc(C(O)CNCCCCCCOCCCCc2ccccc2)ccc1O (stereo not given) | -12.9 |  |
| C#CCN(C)Cc1ccccc1 | 8.72 |  |
